Results reported in PubChem BioAssay (NCATS).
Records with an inconclusive call do not appear. Calls come from the whole dose curve; as a rule, active = well fitted curve in either direction with a large enough effect (not every such curve was filed as active); inconclusive = small, poorly fitted or top-dose-only effect, or another doubt; inactive = flat fitted curve, though single readings scatter.

Assay: NFAT Signaling Pathway (AID 444);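 note: carbachol stimulus at about its EC50 of 1 µM final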
Settings: Jurkat NFAT-bla M1, carbachol, beta-lactamase ratio, 5 h; at 17.2 µM (top of the series) unless noted
In short: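 Read-out: CCF4 FRET ratio (460 nm/530 nm) after 1 h RT dye loading, used for %activity and AC50 from titration series. Cells: Jurkat NFAT-β-lactamase/M1 line, treated with compound plus 1 uM carbachol for 5 h, 37 °C.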
% is set by controls: 0 for no effect and ±100 for the full control effect.

Activity change, negative = inhibition, inactive:
COc1ccc(C2=Nn3c(nnc3-c3ccccc3)SC2)cc1OC -10.8%, Cn1c(SCC(=O)N2CCOCC2)nnc1-c1cccc(NC(=O)c2ccccc2F)c1 -5.78%, CCc1nc(NCC(C)C)c(C#N)c2c1COC(C)(C)C2 -0.964%, COc1ccccc1-c1cc(-c2cc(Cl)ccc2O)n[nH]1 2.8%, CCNC(=O)N(C(=O)NCC)n1c(C)nnc1C -11.9%, O=C(N(c1ccccc1)c1ccccc1)n1ccnc1 10.9%, COc1ccc(CCNC2CC(C)N(C)CC2C)cc1OC (stereo not drawn) -14.9%, COc1ccc(OCC(=O)N2CCN(C(=O)c3cccc4ccccc34)CC2)cc1 5.36%, CCOc1nc(Oc2cccc(C(=O)O)c2)nc(Oc2cccc(C(=O)O)c2)n1 0.693%, CCOC(=O)C1=C(N)n2c(s/c(=C\c3ccco3)c2=O)=C(C(=O)OC(C)C)C1c1ccco1 (stereo not drawn) -23.7%, COc1cc(C2C(C(=O)c3cccs3)=C(O)C(=O)N2c2cc(C)on2)ccc1O (stereo not drawn) 0.425%, COc1ccc(OC)c(C2/C(=C(\O)c3ccc4c(c3)OCCO4)C(=O)C(=O)N2CCCN(C)C)c1 (stereo not drawn) 12.2%, CCCCOC(=O)c1[nH]c(C)c(C(=O)OC)c1C 8.05%, CCc1nc2n[nH]c(N)c2c2c1CSC(C)(C)C2 14.6%, Cn1c(NCc2cccnc2)nc2c1c(=O)n(Cc1ccccc1F)c(=O)n2C -10.3%, OC(CCCN1CCC(O)(c2ccc(Cl)cc2)CC1)c1ccc(F)cc1 (stereo not drawn) -27.5%, CC(=O)Nc1cc2c(cc1Br)OCCO2 -0.709%, COc1cccc(Cn2c(NCc3ccco3)nc3c2c(=O)n(C)c(=O)n3C)c1 -5%, CCOc1cccc(NC(=O)C2CC(=O)NC(=Nc3ccccc3)S2)c1 (stereo not drawn) 6.96%, COC(=O)/C=c1/s/c(=C(/C#N)C(=O)N2CCCCC2)n(-c2ccccc2)c1=O -25.6%, CC1(C)Cc2c(sc3c2C(=O)N(c2ccccc2)C2=NCCCN23)CO1 -14.6%, Cn1c(=O)c2c(nc(NCc3ccc4c(c3)OCO4)n2Cc2ccccc2F)n(C)c1=O -14%, COc1ccccc1-n1c(=O)c2c3c(sc2n2c(SC(C)C)nnc12)CCC3 -27.1%, COc1cc(C)nc(Nc2nc(C)c(C(C)=O)s2)n1 -2.73%, COc1ccc2c(=O)c(-c3nc(C)cs3)coc2c1 15.3%, c1cncc(-c2nnc3sc(-c4ccco4)nn23)c1 4.1%, Cn1c(OCc2cccnc2)nc2c1c(=O)n(Cc1ccccc1)c(=O)n2C -1.28%, Cn1c(SCC(=O)N2CCOCC2)nnc1-c1ccc(Cl)cc1Cl -5.6%, COc1c(O)ccc2cnn(-c3ccccc3C)c(=O)c12 -7.24%, CCCCOc1ccc(C(=O)N2CCCC2C(=O)O)cc1 (stereo not drawn) -4.49%, CCN(CC)CCN1C(=O)c2ccccc2NC1c1cc(OC)c(OC)c(OC)c1 (stereo not drawn) 5.73%, CCN(CC)CCCN1C(=O)C(=O)/C(=C(/O)c2ccc(C)cc2)C1c1ccccn1 (stereo not drawn) 10.1%, CNc1oc(-c2ccc(Cl)cc2)nc1C#N 18.3%, CN(C)CCNc1nc(-c2ccco2)c2c(c1C#N)CC(C)(C)OC2 -23%, CCCc1cc(=O)oc2c(C)c(O)c(CN3CCCCC3)cc12 19.5%, COC(=O)C(NC(C)=O)(Nc1ccc(Br)cn1)C(F)(F)F (stereo not drawn) 3.2%, CCOC(=O)CNS(=O)(=O)c1cc(-c2nn(C)c(=O)c3ccccc23)ccc1C -12.6%, CCOC(=O)Oc1ccc2c(c1)C(C)=CC(C)(C)N2C(=O)OCC -5.18%, CC(O)CNc1nc2c(c(=O)n(C)c(=O)n2C)n1CCc1ccccc1 (stereo not drawn) -12.9%

Assay: Stat Signaling Pathway (AID 446);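 note: ME-180 cervical cancer cells given 40 pM IL-6 alongside compound; SIE-controlled beta-lactamase reporter measured as 460/530 nm FRET emission ratio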
Settings: ME-180 SIE beta-lactamase reporter, IL-6 stimulated, 5 h; at 17.2 µM (top of the series) unless noted
In short: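 ME-180 cells carrying a SIE-driven beta-lactamase reporter are stimulated with 40 pM IL-6 for 5 h at 37C in the presence of compound. The 460/530 nm FRET substrate ratio is read after 2.5 h at RT. Data are normalised to 300 pM IL-6 and to 125 nM JAK inhibitor controls.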

activity, negative = inhibition, inactive:
COc1ccc(C2=Nn3c(nnc3-c3ccccc3)SC2)cc1OC 3.68%, Cn1c(SCC(=O)N2CCOCC2)nnc1-c1cccc(NC(=O)c2ccccc2F)c1 12%, CCc1nc(NCC(C)C)c(C#N)c2c1COC(C)(C)C2 1.74%, COc1ccccc1-c1cc(-c2cc(Cl)ccc2O)n[nH]1 8.92%, CCNC(=O)N(C(=O)NCC)n1c(C)nnc1C 12.4%, O=C(N(c1ccccc1)c1ccccc1)n1ccnc1 0.426%, COc1ccc(CCNC2CC(C)N(C)CC2C)cc1OC (stereo not drawn) 4.89%, COc1ccc(OCC(=O)N2CCN(C(=O)c3cccc4ccccc34)CC2)cc1 -1.16%, CCOc1nc(Oc2cccc(C(=O)O)c2)nc(Oc2cccc(C(=O)O)c2)n1 8.24%, CCOC(=O)C1=C(N)n2c(s/c(=C\c3ccco3)c2=O)=C(C(=O)OC(C)C)C1c1ccco1 (stereo not drawn) 4.26%, COc1cc(C2C(C(=O)c3cccs3)=C(O)C(=O)N2c2cc(C)on2)ccc1O (stereo not drawn) -6.54%, COc1ccc(OC)c(C2/C(=C(\O)c3ccc4c(c3)OCCO4)C(=O)C(=O)N2CCCN(C)C)c1 (stereo not drawn) -7.15%, CCCCOC(=O)c1[nH]c(C)c(C(=O)OC)c1C -9.04%, CCc1nc2n[nH]c(N)c2c2c1CSC(C)(C)C2 -13.2%, Cn1c(NCc2cccnc2)nc2c1c(=O)n(Cc1ccccc1F)c(=O)n2C -20.6%, OC(CCCN1CCC(O)(c2ccc(Cl)cc2)CC1)c1ccc(F)cc1 (stereo not drawn) 4.61%, CC(=O)Nc1cc2c(cc1Br)OCCO2 -0.829%, COc1cccc(Cn2c(NCc3ccco3)nc3c2c(=O)n(C)c(=O)n3C)c1 -24.4%, CCOc1cccc(NC(=O)C2CC(=O)NC(=Nc3ccccc3)S2)c1 (stereo not drawn) -16.5%, COC(=O)/C=c1/s/c(=C(/C#N)C(=O)N2CCCCC2)n(-c2ccccc2)c1=O -5.91%, CC1(C)Cc2c(sc3c2C(=O)N(c2ccccc2)C2=NCCCN23)CO1 5.74%, Cn1c(=O)c2c(nc(NCc3ccc4c(c3)OCO4)n2Cc2ccccc2F)n(C)c1=O -25.4%, COc1ccccc1-n1c(=O)c2c3c(sc2n2c(SC(C)C)nnc12)CCC3 10.5%, COc1cc(C)nc(Nc2nc(C)c(C(C)=O)s2)n1 4.9%, COc1ccc2c(=O)c(-c3nc(C)cs3)coc2c1 12.4%, c1cncc(-c2nnc3sc(-c4ccco4)nn23)c1 -6.03%, Cn1c(OCc2cccnc2)nc2c1c(=O)n(Cc1ccccc1)c(=O)n2C 4.58%, Cn1c(SCC(=O)N2CCOCC2)nnc1-c1ccc(Cl)cc1Cl 5.04%, COc1c(O)ccc2cnn(-c3ccccc3C)c(=O)c12 25.4%, CCCCOc1ccc(C(=O)N2CCCC2C(=O)O)cc1 (stereo not drawn) 9.6%, CCN(CC)CCN1C(=O)c2ccccc2NC1c1cc(OC)c(OC)c(OC)c1 (stereo not drawn) 10.5%, CCN(CC)CCCN1C(=O)C(=O)/C(=C(/O)c2ccc(C)cc2)C1c1ccccn1 (stereo not drawn) 4.05%, CNc1oc(-c2ccc(Cl)cc2)nc1C#N 5.14%, CN(C)CCNc1nc(-c2ccco2)c2c(c1C#N)CC(C)(C)OC2 12.9%, CCCc1cc(=O)oc2c(C)c(O)c(CN3CCCCC3)cc12 10.7%, COC(=O)C(NC(C)=O)(Nc1ccc(Br)cn1)C(F)(F)F (stereo not drawn) -10.2%, CCOC(=O)CNS(=O)(=O)c1cc(-c2nn(C)c(=O)c3ccccc23)ccc1C -5.95%, CCOC(=O)Oc1ccc2c(c1)C(C)=CC(C)(C)N2C(=O)OCC 4.48%, CC(O)CNc1nc2c(c(=O)n(C)c(=O)n2C)n1CCc1ccccc1 (stereo not drawn) -8.4%
